In all, about 33,000 sequences were measured (“E-score (-0.5 to 0.5)”: median about -0.054, highest 2% from about 0.39 on). What follows is part of a selection rich in the highest values, with near analogues and random picks from the rest.
The sequences below were run against Ylr278c (UniProt Q05854) (assay: PBM E-score (8-mer binding enrichment) (E-score (-0.5 to 0.5)); higher = stronger / more preferred TF binding). Details: protein concentration: 200 nM; construct: GST-DNA-binding domain.
Method: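 Universal 'all 10-mer' protein binding microarrays (Agilent AMADID 015681) probed with GST-tagged S. cerevisiae TFs (full-length or DBD) made by in vitro transcription/translation (PURExpress), about 100-200 nM. Bound TF was detected with fluorescent anti-GST. Each ungapped 8-mer (which stands for itself and its reverse complement) is scored by the PBM enrichment score (E-score), a modified Wilcoxon-Mann-Whitney statistic from -0.5 to +0.5, computed with the Universal PBM Analysis Suite. Scale: above 0.35 generally sequence-specific binding.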

Sequence of UniProt Q05854 (Q05854 whole entry, the tested form may be a part): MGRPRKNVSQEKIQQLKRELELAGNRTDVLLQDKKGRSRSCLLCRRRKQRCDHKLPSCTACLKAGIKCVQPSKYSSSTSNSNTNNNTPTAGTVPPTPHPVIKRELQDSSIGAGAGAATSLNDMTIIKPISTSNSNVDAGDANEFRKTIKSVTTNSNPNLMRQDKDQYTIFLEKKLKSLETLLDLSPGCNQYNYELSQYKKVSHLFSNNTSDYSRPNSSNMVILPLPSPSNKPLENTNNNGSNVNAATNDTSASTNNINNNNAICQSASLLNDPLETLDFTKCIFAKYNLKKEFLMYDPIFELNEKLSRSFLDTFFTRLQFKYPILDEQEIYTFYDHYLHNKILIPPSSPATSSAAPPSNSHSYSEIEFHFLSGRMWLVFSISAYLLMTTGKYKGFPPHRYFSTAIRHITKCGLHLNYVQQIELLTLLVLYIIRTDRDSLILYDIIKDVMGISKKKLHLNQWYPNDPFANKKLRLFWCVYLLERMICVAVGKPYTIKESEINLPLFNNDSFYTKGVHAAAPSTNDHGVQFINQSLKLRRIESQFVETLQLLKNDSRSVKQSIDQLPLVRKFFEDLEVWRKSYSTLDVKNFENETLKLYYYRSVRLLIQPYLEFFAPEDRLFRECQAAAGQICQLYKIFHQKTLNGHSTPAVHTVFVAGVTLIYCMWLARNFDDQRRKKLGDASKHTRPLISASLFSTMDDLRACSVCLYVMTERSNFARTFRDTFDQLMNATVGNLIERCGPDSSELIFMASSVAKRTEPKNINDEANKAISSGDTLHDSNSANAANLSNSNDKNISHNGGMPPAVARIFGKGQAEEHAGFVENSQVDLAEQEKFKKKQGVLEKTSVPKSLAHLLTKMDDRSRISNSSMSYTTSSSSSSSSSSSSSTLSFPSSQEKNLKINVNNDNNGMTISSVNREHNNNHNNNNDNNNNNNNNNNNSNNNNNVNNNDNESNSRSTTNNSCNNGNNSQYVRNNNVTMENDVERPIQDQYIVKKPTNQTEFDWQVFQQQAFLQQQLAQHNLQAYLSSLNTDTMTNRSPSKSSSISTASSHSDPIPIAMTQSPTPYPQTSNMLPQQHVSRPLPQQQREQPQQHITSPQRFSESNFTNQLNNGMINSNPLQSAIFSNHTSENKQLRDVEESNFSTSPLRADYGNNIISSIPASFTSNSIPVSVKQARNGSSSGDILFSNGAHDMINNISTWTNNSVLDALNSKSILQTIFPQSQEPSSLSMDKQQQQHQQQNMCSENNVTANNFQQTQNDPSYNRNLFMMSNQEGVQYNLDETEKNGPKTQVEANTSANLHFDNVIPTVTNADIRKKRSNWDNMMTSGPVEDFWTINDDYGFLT

Sequence	PBM E-score
CCAGCTCG	-0.106
CAACCCGG	0.229
GACAAGCC	-0.0446
GTCAGCAA	-0.18
GGTATCGA	-0.0372
CTGAACTC	-0.141
CCTCGACG	-0.00055
ATCCATCA	-0.135
GCTATAGA	-0.234
ACATTCCG	0.332
AACTGCGA	0.148
CGGGTAAA	0.156
GTAGCGAC	-0.186
AGCCGCAT	0.105
CGGAGTCC	0.464
AGAGCTGC	-0.0659
ACAGTCAT	-0.24
CGCCTCGC	0.0203
CAGTATGG	-0.195
AGAAGAGG	-0.194
ATAGTCTA	-0.141
CATCGGCG	0.304

Sequence	PBM E-score
CTATCGGA	0.444
GATTCCGC	0.355
CCGAGGAG	0.183
CAAAGCTA	-0.093
ATTCCGAC	0.451
AGCAATCG	-0.0973
TCGGAAAA	0.426
ACACCCCG	0.241
CTCTCCGA	0.394
CAGCGGAG	0.408
GCAGGTCA	-0.134
CCTGATCG	-0.0211
ATCCGTCA	0.159
AGCGGAAG	0.305
AACTTGTC	0.0361
GAAACTTC	0.0593
AAGGTCCA	-0.124
CGGAGTAA	0.468
CATTGAGA	-0.119
CGACCACG	0.0345
ATAGTCCA	-0.109
AATTTGGC	-0.131

Sequence	PBM E-score
GACCGGTA	0.0914
CGCTTTTA	0.129
GGCGGATA	0.293
AATCCTAT	0.181
CCACCGGG	0.329
GAACCAGC	-0.126
AACCGGCC	0.275
AATTTCCT	0.0327
CCCGAGAA	0.293
CCGGAAAC	0.404
AATTCCGC	0.456
CACCGGGC	0.304
CGCCGGCG	0.463
ATAGTCCG	0.413
ATCCCGGG	0.392
AACCTCCG	0.466
CAATCATG	-0.214
ATCGGAAC	0.406
CTTTACAC	0.022
GTCTAAAC	0.0271
ATTGGAAG	-0.0562
GTCGGGAA	0.201

Sequence	PBM E-score
ACGGAGCG	0.396
ACACTGCC	0.154
GGAGAAAC	0.309
CGTCCGGC	0.407
AGGAATCA	-0.0846
CTCACCTC	-0.0994
TACTGCTA	-0.151
CGCAATTA	0.23
AGCACCGC	0.121
ATCCTCCA	-0.301
AAGGCCGC	0.188
GGGCTACA	-0.0376
ATCGGAAT	0.443
AACTGACC	0.152
CACCTCCG	0.425
CCGATCGG	0.43
TACTCGGA	0.342
ATGTTCTG	-0.11
CTTCGGCC	0.154
CACGGAAA	0.328
AACTTATA	0.0873
CCGGAGAG	0.456

Sequence	PBM E-score
CAAGCCGG	0.263
CAGGAGTC	0.055
AGGCGGAC	0.386
AACGGACC	0.251
ATTCAAGG	-0.282
GAGCGCTC	0.0431
GGTCCGTA	0.304
AAGGGTCC	0.216
CCTCCGTC	0.351
CGGAGGAC	0.423
CATTCTCC	0.191
GGGGGTTA	-0.28
GACTGGAA	-0.161
TGGACTAA	-0.188
GGGATGCA	-0.0857
TAGAGGAA	-0.211
CCGATCCA	0.208
ATAAGTGA	-0.229
AATTCGGG	0.215
CGCGTTAA	0.0131
CCCATGGC	-0.0499
CGGGGTTC	0.401

Reference: the supplement of paper PMC3334620
